Measured values taken from ChEMBL document CHEMBL1961873, “Compounds: GSK PKIS; Assays: Nanosyn kinase panel” (2012).

Legend:
[1] = target: Mitogen-activated protein kinase kinase kinase kinase 4 (Homo sapiens) (UniProt O95819); details: at 1 µM;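 note: reported figure is an averaged inhibition value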
[2] = target: Dual specificity mitogen-activated protein kinase kinase 1 (Homo sapiens) (UniProt Q02750); details: at 0.1 µM
[3] = target: Dual specificity mitogen-activated protein kinase kinase 1 (Homo sapiens) (UniProt Q02750); details: at 1 µM
[4] = target: Misshapen-like kinase 1 (Homo sapiens) (UniProt Q8N4C8); details: at 0.1 µM
Sequence of Misshapen-like kinase 1 (Homo sapiens) (Q8N4C8 whole entry, looked up): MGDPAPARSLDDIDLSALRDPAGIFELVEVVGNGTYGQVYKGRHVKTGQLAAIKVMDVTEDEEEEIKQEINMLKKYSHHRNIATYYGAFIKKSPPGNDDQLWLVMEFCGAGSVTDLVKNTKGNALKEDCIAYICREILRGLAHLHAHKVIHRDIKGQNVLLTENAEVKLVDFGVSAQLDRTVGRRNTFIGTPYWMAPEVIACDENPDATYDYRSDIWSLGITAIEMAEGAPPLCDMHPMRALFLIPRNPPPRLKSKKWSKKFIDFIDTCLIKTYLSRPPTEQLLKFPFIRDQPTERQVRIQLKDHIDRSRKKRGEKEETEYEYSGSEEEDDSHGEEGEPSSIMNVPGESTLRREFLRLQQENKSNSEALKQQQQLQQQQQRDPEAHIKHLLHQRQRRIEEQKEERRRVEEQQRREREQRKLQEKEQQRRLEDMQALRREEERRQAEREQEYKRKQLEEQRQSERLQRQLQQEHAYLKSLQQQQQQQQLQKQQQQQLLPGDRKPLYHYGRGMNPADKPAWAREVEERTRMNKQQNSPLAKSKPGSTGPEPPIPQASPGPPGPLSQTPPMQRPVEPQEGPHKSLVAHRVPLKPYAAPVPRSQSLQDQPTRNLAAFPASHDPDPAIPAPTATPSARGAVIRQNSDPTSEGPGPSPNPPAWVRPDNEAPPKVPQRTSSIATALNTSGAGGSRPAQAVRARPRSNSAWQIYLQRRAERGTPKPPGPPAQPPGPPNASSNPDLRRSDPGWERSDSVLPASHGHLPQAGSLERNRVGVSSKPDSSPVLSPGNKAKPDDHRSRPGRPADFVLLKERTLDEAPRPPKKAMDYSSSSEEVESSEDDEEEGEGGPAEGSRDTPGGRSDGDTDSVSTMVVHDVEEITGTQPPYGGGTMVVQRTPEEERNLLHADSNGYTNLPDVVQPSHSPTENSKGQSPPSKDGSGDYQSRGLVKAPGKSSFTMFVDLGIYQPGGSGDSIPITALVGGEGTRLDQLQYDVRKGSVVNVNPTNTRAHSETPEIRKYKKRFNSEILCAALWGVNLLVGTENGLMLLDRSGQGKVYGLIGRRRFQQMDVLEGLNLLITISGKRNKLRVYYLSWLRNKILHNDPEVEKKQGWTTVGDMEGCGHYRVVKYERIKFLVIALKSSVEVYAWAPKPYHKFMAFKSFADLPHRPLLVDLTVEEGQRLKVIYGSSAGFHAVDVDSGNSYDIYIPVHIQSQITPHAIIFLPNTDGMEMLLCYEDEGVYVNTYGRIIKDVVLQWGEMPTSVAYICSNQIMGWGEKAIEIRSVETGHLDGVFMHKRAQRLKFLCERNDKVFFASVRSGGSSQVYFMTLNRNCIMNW

[5] = target: Misshapen-like kinase 1 (Homo sapiens) (UniProt Q8N4C8); details: at 1 µM
[6] = target: T1, Serine/threonine-protein kinase 4 (Homo sapiens) (UniProt Q13043); details: at 0.1 µM
T1 sequence (whole entry): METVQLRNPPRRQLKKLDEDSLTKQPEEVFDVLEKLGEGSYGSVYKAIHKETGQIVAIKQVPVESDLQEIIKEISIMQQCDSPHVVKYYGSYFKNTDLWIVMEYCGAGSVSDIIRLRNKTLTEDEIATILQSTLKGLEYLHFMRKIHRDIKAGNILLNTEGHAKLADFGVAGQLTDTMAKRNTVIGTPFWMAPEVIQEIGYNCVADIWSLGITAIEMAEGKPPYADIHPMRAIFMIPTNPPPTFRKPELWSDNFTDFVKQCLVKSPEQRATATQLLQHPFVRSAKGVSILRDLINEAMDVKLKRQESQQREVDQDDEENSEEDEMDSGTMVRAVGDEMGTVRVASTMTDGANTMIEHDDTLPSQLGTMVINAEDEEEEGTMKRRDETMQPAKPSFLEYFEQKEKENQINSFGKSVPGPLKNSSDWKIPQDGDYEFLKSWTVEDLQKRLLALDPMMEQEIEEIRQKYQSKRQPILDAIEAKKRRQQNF

[7] = target: T1, Serine/threonine-protein kinase 4 (Homo sapiens); details: at 1 µM
[8] = target: T2, Serine/threonine-protein kinase 3 (Homo sapiens) (UniProt Q13188); details: at 0.1 µM
T2 sequence (whole entry): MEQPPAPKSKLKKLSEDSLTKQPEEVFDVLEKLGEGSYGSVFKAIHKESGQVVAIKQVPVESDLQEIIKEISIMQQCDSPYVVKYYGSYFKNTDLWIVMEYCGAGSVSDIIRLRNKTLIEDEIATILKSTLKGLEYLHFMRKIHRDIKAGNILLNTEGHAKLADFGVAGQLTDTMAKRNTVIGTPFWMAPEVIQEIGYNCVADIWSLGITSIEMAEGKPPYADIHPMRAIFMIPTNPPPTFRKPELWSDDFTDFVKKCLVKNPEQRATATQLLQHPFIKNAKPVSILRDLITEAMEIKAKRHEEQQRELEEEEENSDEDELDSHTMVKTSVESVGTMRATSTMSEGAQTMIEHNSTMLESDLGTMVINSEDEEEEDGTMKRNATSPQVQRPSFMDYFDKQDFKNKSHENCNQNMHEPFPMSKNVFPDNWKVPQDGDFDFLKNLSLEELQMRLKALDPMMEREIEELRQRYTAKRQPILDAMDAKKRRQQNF

[9] = target: T2, Serine/threonine-protein kinase 3 (Homo sapiens); details: at 1 µM
[10] = target: Serine/threonine-protein kinase 26 (Homo sapiens) (UniProt Q9P289); details: at 0.1 µM
Sequence of Serine/threonine-protein kinase 26 (Homo sapiens) (Q9P289 2-416 limits assumed): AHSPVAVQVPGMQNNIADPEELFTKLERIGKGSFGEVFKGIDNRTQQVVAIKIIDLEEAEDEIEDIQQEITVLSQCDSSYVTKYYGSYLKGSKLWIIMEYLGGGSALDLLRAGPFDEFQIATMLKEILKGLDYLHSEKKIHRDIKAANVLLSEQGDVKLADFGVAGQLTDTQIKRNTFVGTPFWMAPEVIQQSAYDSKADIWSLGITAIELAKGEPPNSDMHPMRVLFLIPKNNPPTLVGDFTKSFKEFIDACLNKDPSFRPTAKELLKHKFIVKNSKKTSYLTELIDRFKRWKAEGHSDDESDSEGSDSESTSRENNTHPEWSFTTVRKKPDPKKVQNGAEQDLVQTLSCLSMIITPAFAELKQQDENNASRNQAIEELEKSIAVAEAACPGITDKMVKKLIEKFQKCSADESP

[11] = target: Serine/threonine-protein kinase 26 (Homo sapiens) (UniProt Q9P289); details: at 1 µM
[12] = target: Serine/threonine-protein kinase PAK 1 (Homo sapiens) (UniProt Q13153); details: at 0.1 µM
Sequence of Serine/threonine-protein kinase PAK 1 (Homo sapiens) (Q13153 whole entry): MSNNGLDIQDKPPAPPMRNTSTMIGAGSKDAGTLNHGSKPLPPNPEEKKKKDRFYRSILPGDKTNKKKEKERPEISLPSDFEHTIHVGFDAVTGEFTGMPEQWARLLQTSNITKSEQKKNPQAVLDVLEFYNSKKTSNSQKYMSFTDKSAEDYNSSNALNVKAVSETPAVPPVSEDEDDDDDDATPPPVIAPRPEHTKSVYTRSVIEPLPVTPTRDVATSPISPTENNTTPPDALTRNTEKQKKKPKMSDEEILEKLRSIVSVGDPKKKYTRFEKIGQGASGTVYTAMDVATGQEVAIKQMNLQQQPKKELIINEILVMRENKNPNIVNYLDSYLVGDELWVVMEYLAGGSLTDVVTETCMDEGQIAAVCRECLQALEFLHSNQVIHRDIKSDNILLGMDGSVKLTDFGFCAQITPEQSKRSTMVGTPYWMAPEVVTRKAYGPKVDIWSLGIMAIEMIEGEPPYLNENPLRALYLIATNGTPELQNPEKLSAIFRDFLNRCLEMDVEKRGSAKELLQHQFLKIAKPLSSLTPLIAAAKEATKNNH

[13] = target: Serine/threonine-protein kinase PAK 1 (Homo sapiens) (UniProt Q13153); details: at 1 µM
[14] = target: Serine/threonine-protein kinase PAK 2 (Homo sapiens) (UniProt Q13177); details: at 0.1 µM
Sequence of Serine/threonine-protein kinase PAK 2 (Homo sapiens) (Q13177 whole entry): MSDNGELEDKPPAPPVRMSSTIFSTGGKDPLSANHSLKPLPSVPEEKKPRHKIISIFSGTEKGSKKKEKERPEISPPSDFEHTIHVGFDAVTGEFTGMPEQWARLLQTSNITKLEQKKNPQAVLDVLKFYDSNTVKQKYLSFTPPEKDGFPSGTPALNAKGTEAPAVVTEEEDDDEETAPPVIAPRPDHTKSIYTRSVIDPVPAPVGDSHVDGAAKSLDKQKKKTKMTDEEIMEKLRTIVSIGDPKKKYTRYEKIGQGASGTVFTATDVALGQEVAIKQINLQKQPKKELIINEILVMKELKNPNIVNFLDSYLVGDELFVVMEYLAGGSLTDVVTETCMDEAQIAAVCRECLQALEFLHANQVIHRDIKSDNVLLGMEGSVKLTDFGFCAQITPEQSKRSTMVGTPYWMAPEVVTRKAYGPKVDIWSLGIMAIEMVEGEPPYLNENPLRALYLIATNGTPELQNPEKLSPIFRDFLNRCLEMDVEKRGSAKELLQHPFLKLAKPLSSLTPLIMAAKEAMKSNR

[15] = target: Serine/threonine-protein kinase PAK 2 (Homo sapiens) (UniProt Q13177); details: at 1 µM
[16] = target: Serine/threonine-protein kinase PAK 3 (Homo sapiens) (UniProt O75914); details: at 0.1 µM
Sequence of Serine/threonine-protein kinase PAK 3 (Homo sapiens) (O75914 whole entry, looked up): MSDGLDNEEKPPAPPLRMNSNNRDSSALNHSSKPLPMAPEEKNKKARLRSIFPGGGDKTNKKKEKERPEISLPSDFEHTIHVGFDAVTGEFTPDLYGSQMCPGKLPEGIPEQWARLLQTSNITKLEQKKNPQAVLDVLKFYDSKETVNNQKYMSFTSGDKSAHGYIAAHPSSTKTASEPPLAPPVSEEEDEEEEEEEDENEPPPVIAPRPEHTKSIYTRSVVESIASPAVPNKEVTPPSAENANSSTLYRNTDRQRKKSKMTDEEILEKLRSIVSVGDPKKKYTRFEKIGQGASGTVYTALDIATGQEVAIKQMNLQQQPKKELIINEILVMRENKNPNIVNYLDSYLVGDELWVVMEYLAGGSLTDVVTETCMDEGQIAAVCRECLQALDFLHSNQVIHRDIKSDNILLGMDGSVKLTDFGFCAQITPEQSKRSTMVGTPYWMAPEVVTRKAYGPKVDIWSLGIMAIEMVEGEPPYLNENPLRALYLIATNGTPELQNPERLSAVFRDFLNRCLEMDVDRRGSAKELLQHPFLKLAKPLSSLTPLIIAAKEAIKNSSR

[17] = target: Serine/threonine-protein kinase PAK 3 (Homo sapiens) (UniProt O75914); details: at 1 µM
[18] = target: Serine/threonine-protein kinase PAK 5 (Homo sapiens) (UniProt Q9P286); details: at 0.1 µM
Sequence of Serine/threonine-protein kinase PAK 5 (Homo sapiens) (Q9P286 whole entry, looked up): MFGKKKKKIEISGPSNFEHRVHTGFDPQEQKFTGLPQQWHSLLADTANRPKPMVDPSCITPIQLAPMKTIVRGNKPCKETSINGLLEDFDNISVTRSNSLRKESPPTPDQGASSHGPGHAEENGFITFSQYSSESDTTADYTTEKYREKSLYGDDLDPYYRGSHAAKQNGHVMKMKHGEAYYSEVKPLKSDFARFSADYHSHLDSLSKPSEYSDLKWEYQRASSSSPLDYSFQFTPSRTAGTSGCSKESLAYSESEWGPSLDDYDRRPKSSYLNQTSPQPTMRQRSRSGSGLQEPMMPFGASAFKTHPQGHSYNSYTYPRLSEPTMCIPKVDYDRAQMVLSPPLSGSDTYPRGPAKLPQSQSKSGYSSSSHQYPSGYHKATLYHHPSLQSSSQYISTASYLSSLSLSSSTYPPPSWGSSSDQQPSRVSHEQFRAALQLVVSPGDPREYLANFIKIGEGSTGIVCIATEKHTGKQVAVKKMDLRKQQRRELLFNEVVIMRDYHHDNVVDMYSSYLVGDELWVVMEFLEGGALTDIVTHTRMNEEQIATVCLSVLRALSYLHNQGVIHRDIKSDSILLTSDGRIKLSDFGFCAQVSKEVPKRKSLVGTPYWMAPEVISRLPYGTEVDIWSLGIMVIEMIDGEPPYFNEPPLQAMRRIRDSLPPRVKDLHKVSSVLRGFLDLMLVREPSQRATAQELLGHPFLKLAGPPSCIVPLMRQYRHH

[19] = target: Serine/threonine-protein kinase PAK 5 (Homo sapiens) (UniProt Q9P286); details: at 1 µM
[20] = target: Serine/threonine-protein kinase PAK 6 (Homo sapiens) (UniProt Q9NQU5); details: at 0.1 µM;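 note: mean PAK6 inhibition reported from the GSK PKIS screen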

Sequence of Dual specificity mitogen-activated protein kinase kinase 1 (Homo sapiens) (Q02750 whole entry): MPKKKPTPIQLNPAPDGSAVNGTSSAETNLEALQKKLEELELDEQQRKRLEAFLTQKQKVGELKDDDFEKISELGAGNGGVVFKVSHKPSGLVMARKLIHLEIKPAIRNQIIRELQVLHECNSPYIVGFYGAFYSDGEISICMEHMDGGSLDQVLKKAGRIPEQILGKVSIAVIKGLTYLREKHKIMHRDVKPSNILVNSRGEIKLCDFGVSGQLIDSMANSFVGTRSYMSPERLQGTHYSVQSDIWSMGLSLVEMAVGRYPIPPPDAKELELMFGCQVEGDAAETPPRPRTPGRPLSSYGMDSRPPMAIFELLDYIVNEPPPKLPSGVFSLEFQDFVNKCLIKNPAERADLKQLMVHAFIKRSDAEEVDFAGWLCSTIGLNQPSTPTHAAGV

Row | Structure (SMILES) | inhibition [1] [%] | inhibition [2] [%] | inhibition [3] [%] | inhibition [4] [%] | inhibition [5] [%] | inhibition [6] [%] | inhibition [7] [%] | inhibition [8] [%] | inhibition [9] [%] | inhibition [10] [%] | inhibition [11] [%] | inhibition [12] [%] | inhibition [13] [%] | inhibition [14] [%] | inhibition [15] [%] | inhibition [16] [%] | inhibition [17] [%] | inhibition [18] [%] | inhibition [19] [%] | inhibition [20] [%]
1 | COc1cccc(-n2ncc3c(N/N=C/c4ccc(F)cc4)ncnc32)c1 | 21.2 | 4.9 | 3.13 | 7.39 | 17.2 | 7.56 | 9.41 | 9.36 | 9.98 | -1.54 | -2.12 | 4.83 | 7.12 | 2.32 | 2.24 | 4.66 | 4.91 | 9.72 | 5.66 | 3.88
2 | c1cc(-c2cnn3nc(N4CCOCC4)ccc23)nc(NC2CC2)n1 | 20.9 | 4.84 | 9.33 | 4.94 | 13.9 | 7.25 | 10.3 | 8.19 | 8.11 | -0.92 | -4.91 | -0.13 | 5.07 | 3.69 | 3.04 | 4.26 | 4.93 | 6.57 | 1.19 | 4.42
3 | Cc1cccc2c1NC(=O)/C2=N\Nc1ccc(S(N)(=O)=O)cc1 | 48.9 | 2.57 | 1.95 | 7.44 | 34.6 | 6.81 | 24.4 | 7.49 | 15.2 | -2.65 | -4.46 | 7.85 | 5.96 | 2.44 | 1.43 | 3.43 | 3.88 | 11.2 | 2.81 | 3.7
4 | Cc1cccc(Nc2ncc(-c3ccccc3)o2)c1 | 14.1 | 2.53 | 2.53 | 2.9 | 10.2 | 1.44 | 4.08 | 1.8 | 4.97 | 0.69 | 1.87 | -2.05 | 3.35 | 0.94 | 2.06 | 2.83 | 5.76 | 1.42 | 10.2 | -4.69
5 | Fc1ccc(-c2nn3ncccc3c2-c2ccnc(Nc3ccc4c(c3)OCCO4)n2)cc1 | 73.2 | 5.8 | 11.7 | 16.4 | 65.2 | 3.27 | 5.1 | 3.68 | 3.21 | -0.01 | 7.97 | 5.7 | 9.76 | 1.46 | 2.5 | 4.83 | 4.47 | -1.83 | -2.83 | -0.14
6 | CN1CCC(n2cnc(-c3ccc(F)cc3)c2-c2ccnc(N)n2)CC1 | 12 | 3.26 | 3.41 | 4.61 | 11 | 2.73 | 7.85 | 3.58 | 6.77 | -1.05 | 1.62 | -0.17 | 3.27 | 0.07 | -0.19 | 0.98 | 1.43 | -5.17 | 3.69 | -8.92
7 | COc1cc(N2CCN(C(C)C)CC2)ccc1Nc1nc(Nc2ccc(F)cc2C(N)=O)c2cc[nH]c2n1 | 68.1 | 2.21 | 15.6 | 14.2 | 55 | 5.27 | 25.2 | 4.27 | 10.3 | 0.23 | 2.73 | 3.63 | 7.46 | 0.48 | 2.24 | 2.9 | 6.18 | 8.18 | 27.4 | -5.81
